# Reference: PubChem BioAssay
# Several values for one entry are separate records, joined by “and”; a condition that tells them apart may be missing. Equal entries are not always repeated. Activity calls are given as the source filed them.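 How the source made its calls, unless noted: active means inhibition at or above 50% relative to wild type and mutant plate controls; inactive means inhibition below 50%.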
# Key:
# [1] = inhibitors of TNFa-induced NFkB p65 translocation, primary screen, imaging, HUVEC, MLSMR starter and 10KST1 sets (AID 438;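 active means inhibition above 20% together with a positive visual image hit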;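 further: compound added about 3h40 before a 20 min TNFalpha stimulation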;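 on inhibition: signal is the nuclear over cytoplasmic p65 intensity ratio per well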); conditions: HUVEC TNFa-induced p65 nuclear translocation; cell count: measured here: nuclei count (cytotoxicity indicator), at 2.08 µM; inhibition: at 2 µM, stronger effect = higher value, 0% TNFa-plus-vehicle, 100% no-TNFa wells
# [2] = reduction of polyQ htt aggregates in cells – imaging, exon1htt(103Q)mCFP cells, high-content imaging, primary screen (AID 483;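 active means visual image review flags a hit and inhibition of aggregation exceeds 20%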;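 further: compound exposure lasted 3 days before fixation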;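 on nuclei count: percent of the per-plate median nuclei count of sample wells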); conditions: exon1htt(103Q)mCFP cell line, aggregate imaging, at 2 µM; inhibition of aggregation: stronger effect = higher value; nuclei count: measured here: cell count, toxicity
# [3] = endothelial E-selectin expression blockers – imaging, HUVEC, immunofluorescence, MLSMR starter and 10KST1 sets, primary screen (AID 487;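 active means visually confirmed hit in the image check and inhibition above 20%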;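 on inhibition: signal is fraction of cell area covered by stained E-selectin grains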;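 on nuclei count: 100% = median nuclei count of all wells on the same plate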); conditions: HUVEC TNFalpha-induced E-selectin immunofluorescence imaging, at 2 µM; inhibition: stronger effect = higher value; nuclei count: measured here: cell number, toxicity
# [4] = Primary imaging screen for DUSP6 inhibitors that restore phospho-Erk in transfected HeLa cells, chemical complementation (AID 609;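 active means compounds giving at least 50% inhibition in the cell-based MKP-3 phosphatase rescue imaging test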;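 on inhibition: phospho-Erk level distribution per well compared with pooled transfected vehicle control wells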); conditions: HeLa MKP-3 transfected, phospho-Erk imaging KS statistic, at 10 µM, cells stimulated with TPA for 15 min
# [5] = biological target: Dual specificity protein phosphatase 6 (Homo sapiens) (UniProt Q16828); experiment: as above; conditions: HeLa MKP-3 transfected, phospho-Erk imaging KS statistic; at 10 µM; stronger effect = higher value; cells stimulated with TPA for 15 min
# [6] = biological target: Voltage-gated potassium channel subunit beta-2 (Rattus norvegicus) (UniProt P62483); experiment: inhibitors of rat Kvbeta2 reductase activity – biochemical, NADPH fluorescence, primary screen (AID 622;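 active means fluorescence slope higher than the sample average by over 3 SD, cut at about -0.22 in these data, passing the limit was not always enough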;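 further: slope of raw intensity against log time taken from 70 to 1610 s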); conditions: recombinant KvBeta, 4-cyanobenzaldehyde reduction, at 10 µM, stronger effect = higher value
# [7] = biological target: Voltage-gated potassium channel subunit beta-2 (Rattus norvegicus) (UniProt P62483); experiment: enhancers of rat Kvbeta2 NADPH turnover – biochemical, NADPH fluorescence, primary screen (AID 623;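 active means NADPH fluorescence slope more negative than the mean of all samples by about 3 SD, 99.7% confidence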;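 further: fluorescence intensity change per second fitted from 20 to 320 s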); conditions: Recombinant KvBeta, NADPH fluorescence decrease slope, 10 min; at 10 µM; stronger effect = lower value
# [8] = biological target: Alpha-2C adrenergic receptor (Homo sapiens) (UniProt P18825); experiment: compounds altering alpha2C-coupled GIRK flux – cell-based, HEK293 alpha2C/GIRK1/2, thallium flux, primary screen (AID 624;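 active means fluorescence slope after compound addition differing from the mean of all screened samples at 99.7% confidence, in either direction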;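 further: slope of fluorescence ratio to pre-addition baseline per second over 15 to 24 s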); conditions: thallium flux BTC fluorescence, at 10 µM, actives lie on both sides
# [9] = inhibitors of larval lipid processing in zebrafish, primary screen, whole organism, PED6 fluorescence, gall bladder and intestine (AID 686;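 active means a full or partial loss of lipid-probe fluorescence in the fish gall bladder, intestine or both, judged by eye; inactive means no fluorescence loss, or compound toxic to the fish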;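 further: larvae 5 to 7 days old with five fish per well; signal comes from phospholipase A2 cleavage of quenched PED6 carried via bile; overnight exposure to compound and PED6 before scoring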); conditions: Zebrafish larvae PED6 lipid processing, fluorescence scoring; screened at 20 µM (by protocol)
# [10] = loss of swimming-algae plug formation – whole organism, Chlamydomonas reinhardtii, WT vs cilia-less mutant, absorbance, 96-well, primary screen (AID 463189); conditions: Chlamydomonas reinhardtii gravitaxis, OD600 absorbance, 2 days; at 10 µM; stronger effect = higher value;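 further: 0% = wild type cc124 cells in DMSO and 100% = ciliumless bld1 mutant cells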
# [11] = blockers of RIG-like receptor reporter activation – cell-based, Sendai virus stimulus, luciferase, 10K MLSCN set, TLR/RLR signaling modifier project, primary screen (AID 602276;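 active means inhibition at or above 50% at 10 µM; inactive means inhibition below 50%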;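 further: firefly luciferase from ISG56 promoter only with Renilla not read in this screen; 0% = Sendai virus plus DMSO and 100% = medium plus DMSO without virus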); conditions: HEK293 RL24 IRF3 luciferase reporter, at 10 µM, stronger effect = higher value
# [12] = TLR3 IRF3 reporter activation blockers – cell-based, poly I:C stimulus, luciferase, 10K MLSCN set, primary screen (AID 602277;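 active means inhibition of the reporter signal at or above 50%; inactive means inhibition below 50%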); conditions: HEK293-TLR3 RL24 IRF3 luciferase reporter, at 10 µM, stronger effect = higher value
# [13] = biological target: Muscarinic acetylcholine receptor M4 (Homo sapiens) (UniProt P08173); experiment: M4-linked GIRK flux change, two-sided – cell-based, HEK293 M4/GIRK, thallium flux, BTC-AM, M4 allosteric agonist project, primary screen (AID 625;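 active means fluorescence slope after compound addition differing from the mean of all tested samples at 99.7% confidence, mostly higher but some lower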;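 further: thallium influx through GIRK channels coupled to M4 in HEK293 cells with BTC-AM dye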); conditions: at 10 µM, actives lie on both sides
# [14] = measured here: cell density z-score
# [15] = measured here: nuclear c-Myc green intensity z-score
# [16] = measured here: nuclear pErk red intensity z-score, stronger effect = higher value
# Voltage-gated potassium channel subunit beta-2 (Rattus norvegicus), sequence (P62483 whole entry, looked up): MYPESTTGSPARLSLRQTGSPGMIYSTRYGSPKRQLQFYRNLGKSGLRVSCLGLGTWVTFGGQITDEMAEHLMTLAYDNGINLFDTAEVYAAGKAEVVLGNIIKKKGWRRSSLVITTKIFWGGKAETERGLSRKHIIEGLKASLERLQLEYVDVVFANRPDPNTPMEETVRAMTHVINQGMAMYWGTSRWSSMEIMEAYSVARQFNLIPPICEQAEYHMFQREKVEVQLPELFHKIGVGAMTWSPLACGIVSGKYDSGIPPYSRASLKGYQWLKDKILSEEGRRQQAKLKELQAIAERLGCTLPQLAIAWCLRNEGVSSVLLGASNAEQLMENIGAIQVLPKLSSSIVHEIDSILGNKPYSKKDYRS
# Alpha-2C adrenergic receptor (Homo sapiens), sequence (P18825 whole entry, looked up): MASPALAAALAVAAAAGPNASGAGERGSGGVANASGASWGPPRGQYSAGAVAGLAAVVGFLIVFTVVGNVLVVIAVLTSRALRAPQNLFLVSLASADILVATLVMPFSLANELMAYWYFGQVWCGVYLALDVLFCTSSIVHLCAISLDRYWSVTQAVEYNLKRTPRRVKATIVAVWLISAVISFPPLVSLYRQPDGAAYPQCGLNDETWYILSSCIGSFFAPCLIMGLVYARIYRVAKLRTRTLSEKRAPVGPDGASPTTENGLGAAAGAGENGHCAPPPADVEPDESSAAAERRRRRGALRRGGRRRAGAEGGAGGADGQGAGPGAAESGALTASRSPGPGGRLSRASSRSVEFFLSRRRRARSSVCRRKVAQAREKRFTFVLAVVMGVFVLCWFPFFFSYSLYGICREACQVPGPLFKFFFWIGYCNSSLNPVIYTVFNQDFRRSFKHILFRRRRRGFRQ
# Dual specificity protein phosphatase 6 (Homo sapiens), sequence (Q16828 whole entry, looked up): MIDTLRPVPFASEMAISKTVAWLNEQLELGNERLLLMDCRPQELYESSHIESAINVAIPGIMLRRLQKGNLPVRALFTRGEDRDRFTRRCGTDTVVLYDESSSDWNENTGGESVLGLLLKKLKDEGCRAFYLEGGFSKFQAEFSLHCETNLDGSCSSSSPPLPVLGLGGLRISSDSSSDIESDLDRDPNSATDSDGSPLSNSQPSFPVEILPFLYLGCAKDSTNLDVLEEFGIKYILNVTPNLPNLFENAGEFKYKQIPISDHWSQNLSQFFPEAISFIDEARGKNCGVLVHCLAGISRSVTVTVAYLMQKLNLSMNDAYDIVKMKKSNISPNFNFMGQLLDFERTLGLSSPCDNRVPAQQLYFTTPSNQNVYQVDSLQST
# Muscarinic acetylcholine receptor M4 (Homo sapiens), sequence (P08173 whole entry, looked up): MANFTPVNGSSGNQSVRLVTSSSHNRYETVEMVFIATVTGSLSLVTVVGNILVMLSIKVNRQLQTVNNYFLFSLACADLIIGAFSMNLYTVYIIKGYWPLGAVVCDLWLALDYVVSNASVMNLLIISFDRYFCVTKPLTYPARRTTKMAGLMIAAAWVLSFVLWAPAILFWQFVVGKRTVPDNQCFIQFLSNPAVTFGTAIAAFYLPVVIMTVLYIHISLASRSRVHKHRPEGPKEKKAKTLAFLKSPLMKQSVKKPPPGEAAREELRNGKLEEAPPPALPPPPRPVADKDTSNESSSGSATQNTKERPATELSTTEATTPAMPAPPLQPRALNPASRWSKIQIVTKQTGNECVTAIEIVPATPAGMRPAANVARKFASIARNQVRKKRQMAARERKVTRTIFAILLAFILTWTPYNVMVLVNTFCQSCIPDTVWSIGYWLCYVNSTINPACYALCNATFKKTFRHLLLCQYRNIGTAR
Compound,cell count [1],inhibition [1],inhibition of aggregation [2],nuclei count [2],inhibition [3],nuclei count [3],"z-score [4, 14]","z-score [4, 15]","z-score [4, 16]",inhibition [5],fluorescence slope [6],NADPH fluorescence slope [7],slope [8],outcome [9],inhibition [10],inhibition [11],inhibition [12],fluorescence slope [13]
O=C1NC2c3ccccc3C(=O)N2c2c1cnn2-c1ccccc1 (stereo unspecified),603,-7.1% (inactive),-11.1% (inactive),111%,-48.5% (inactive),146%,0.407,0.889,-0.995,7.83% (inactive),-0.425 (inactive),-1.7e-05 (inactive),0.00503 (inactive),inactive,14.6% (inactive),-6.19% (inactive),6.35% (inactive),–
CCOc1ccc(S(=O)(=O)N(C)C)cc1-c1nc2c(C(C)(C)C)nn(C)c2c(=O)[nH]1,411,20.9% (active),-22.3% (inactive),107%,27.5% (inactive),115%,1.1,0.134,-1.43,17.3% (inactive),-0.477 (inactive),-0.000115 (inactive),0.00418 (inactive),inactive,19.7% (inactive),-1.7% (inactive),-7.19% (inactive),0.00621 (inactive)
Cn1nnnc1SCC1=C(C(=O)O)N2C(=O)[C@@H](NC(=O)[C@H](O)c3ccccc3)[C@H]2SC1,634,-4% (inactive),-4.8% (inactive),106%,-44% (inactive),107%,1.21,1.9,-1.92,11.3% (inactive),-0.45 (inactive),-5.3e-05 (inactive),0.00577 (inactive),inactive,22.9% (inactive),10.3% (inactive),42% (inactive),–
CC1CCc2cc(F)cc3c(O)c(C(=O)NCC4CCCO4)c(=O)n1c23 (stereo unspecified),553,2.6% (inactive),1.2% (inactive),83.8%,-28.6% (inactive),134%,-0.0424,-0.796,-0.351,-8.76% (inactive),-0.395 (inactive),1.7e-06 (inactive),0.0054 (inactive),inactive,11.8% (inactive),4.8% (inactive),8.44% (inactive),–
O=C(CSc1nnc(-c2ccco2)c(-c2ccco2)n1)Nc1ccccc1,582,-9.5% (inactive),-9.2% (inactive),100%,-30.7% (inactive),123%,0.318,-1.08,1.26,1.6e-07% (inactive),-0.358 (inactive),-1.6e-05 (inactive),0.00359 (inactive),inactive,17.3% (inactive),-13.8% (inactive),6.55% (inactive),–
COc1ccc(-c2nnc3sc(-c4c(OC)cccc4OC)nn23)cc1,498,-7.5% (inactive),26.2% (inactive),28.4%,-176% (inactive),131%,-0.466,-2.13,-0.0898,-6.06% (inactive),-0.435 (inactive),-0.000139 (inactive),0.00691 (inactive),inactive,14.7% (inactive),11.7% (inactive),13% (inactive),–
CC(=O)NCCCCCCNC(C)=O,515,-2% (inactive),-11.6% (inactive),101%,5.3% (inactive),114%,-1.8,0.662,0.679,10.2% (inactive),-0.45 (inactive),-5.8e-05 (inactive),0.00491 (inactive),inactive,20.9% (inactive),9.84% (inactive),44.8% (inactive),–
CCCC(=O)O[C@]1(C(=O)COC(C)=O)CC[C@H]2[C@@H]3C[C@H](F)C4=CC(=O)C=C[C@]4(C)[C@@]3(F)[C@@H](O)C[C@@]21C,642,-9.3% (inactive),-34.4% (inactive),61.6%,-95.2% (inactive),136%,-0.0756,-0.093,0.355,-0.493% (inactive),-0.5 (inactive),-5.5e-05 (inactive),0.00445 (inactive),inactive,9.17% (inactive),15.9% (inactive),48.2% (inactive),–
C#CCN(C)Cc1ccccc1,613,-8.1% (inactive),11.2% (inactive),96.3%,-105% (inactive),135%,1.46,-0.921,-1.15,13.3% (inactive),-0.461 (inactive),-3.5e-05 (inactive),0.00478 (inactive),inactive,-8.12% (inactive) and 10.4% (inactive),18.7% (inactive),42.3% (inactive),–
COc1ccc(C2/C(=C(/O)c3ccccc3)C(=O)C(=O)N2c2ncccn2)cc1OC (stereo unspecified),460,-0.7% (inactive),2.3% (inactive),108%,-7.4% (inactive),151%,-0.394,1.14,-0.858,11.4% (inactive),-0.338 (inactive),-3.2e-05 (inactive),0.00532 (inactive),inactive,-1.92% (inactive),7.62% (inactive),3.83% (inactive),–
